Screening results as filed in PubChem.
Rce1 inh – blocks yeast Ras-converting enzyme; Q03530; yeast membranes, quenched prenylated peptide cleavage fluorescence; calls only; hit rate 0.27% among 290,000;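 active means fall in fluorescence gain of 50% or more versus controls, with final raw signal at or below 3038400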
PLC-gamma1 inh – inhibitors of human phospholipase C gamma1; P19174; purified PLC-gamma1, fluorogenic substrate, fluorescence; inhibition, % at 12.2 µM; hit rate 0.84% among 370,000; AID 720700; in the data active means inhibition above about 9.5%
ADAM10 inh – inhibits human ADAM10; recombinant ADAM10, EDANS/DABCYL FRET peptide cleavage, 3 h; inhibition, % at 7 µM; hit rate 0.62% among 370,000; AID 720582;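 active means inhibition above a per-campaign cutoff equal to the mean of compounds falling between control-based bounds plus 3 SD, cut at about 20% in these data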
Target sequence (O14672 214-748 limits assumed): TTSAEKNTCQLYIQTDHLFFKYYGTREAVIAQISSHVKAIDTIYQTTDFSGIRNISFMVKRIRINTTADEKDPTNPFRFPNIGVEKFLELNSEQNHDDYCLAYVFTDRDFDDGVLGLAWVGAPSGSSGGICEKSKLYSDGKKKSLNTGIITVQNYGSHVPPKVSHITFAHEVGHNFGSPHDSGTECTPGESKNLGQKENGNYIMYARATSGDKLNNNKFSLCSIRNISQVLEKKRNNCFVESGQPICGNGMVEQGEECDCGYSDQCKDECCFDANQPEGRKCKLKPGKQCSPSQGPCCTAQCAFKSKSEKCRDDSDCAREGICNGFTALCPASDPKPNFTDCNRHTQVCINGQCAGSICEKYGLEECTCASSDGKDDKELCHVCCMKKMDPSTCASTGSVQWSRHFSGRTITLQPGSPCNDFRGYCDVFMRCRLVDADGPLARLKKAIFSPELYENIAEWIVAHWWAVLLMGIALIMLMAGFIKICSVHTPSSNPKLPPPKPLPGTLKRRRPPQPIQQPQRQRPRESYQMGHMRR
ADAM17 inh – inhibits human ADAM17 | hit rate 0.83% among 370,000 | inhibition, % at 6.95 µM | P78536 | recombinant ADAM17, EDANS/DABCYL FRET peptide cleavage;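 active means inhibition above the mean of compounds lying between control limits plus 3 SD, set per campaign, cut at about 8.5% in these data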
PLC-beta3 inh – PLC-beta3 (human) inhibition, primary screen | hit rate 0.18% among 370,000 | inhibition, % at 12.2 µM | AID 720704 | Purified PLC-beta3, fluorogenic substrate, fluorescence; in the data active means inhibition above about 11%
Large screens that a line does not name were inactive. An excerpt weighted towards active compounds, which were near 2.1% of everything screened.

C[C@@H]1CNC(=O)c2c(C(=O)N3CCN(c4ccccc4)CC3)ncn21	none (no result: Rce1 inh)
Cc1noc(C)c1S(=O)(=O)N(C)C[C@@H]1OCc2cn(nn2)CCCC(=O)N([C@@H](C)CO)C[C@H]1C	PLC-gamma1 inh 12 (no result: Rce1 inh)
Cc1ccc(-c2cc3cccc[n+]3cc2-c2ccc(C)cc2)cc1	Rce1 inh active
O=C(c1cc2c(c(-c3cccc(-c4ccncc4)c3)n1)[C@H](CCO)N(C(=O)c1ccc3c(c1)OCO3)C2)N1CCOCC1	none (no result: Rce1 inh)
COc1cc(Cn2nnc3ccccc32)cc(Br)c1O	none
Clc1cccc(CSc2nnc(-c3c[nH]c4ccccc34)o2)c1	ADAM10 inh 21
Cc1ccsc1C(=O)N1CCC1(C)C(=O)NS(=O)(=O)c1ccc(C#N)cc1 (configuration not stated)	none (no result: Rce1 inh)
Cc1ccc(-c2nnc3sc(C4COc5ccccc5O4)nn23)cc1 (configuration not stated)	none (no result: Rce1 inh)
NS(=O)(=O)c1ccc(CCNC(=O)c2ccc3ccccc3n2)cc1	Rce1 inh active
Cc1cccc(OCCSCc2nc3ccccc3[nH]2)c1	none
COc1ccc(Cc2nnc(NC(=O)CS(=O)(=O)c3ccccc3)s2)cc1OC	none (no result: Rce1 inh)
CCCc1c(C(=O)N/N=C/c2cccc3ccccc23)nnn1-c1nonc1N	none
Cc1cc(Cl)c2oc(C(=O)N3CCN(C(=O)c4ccco4)CC3)c(C)c2c1	Rce1 inh active
O=[N+]([O-])c1ccc(N2CCN(c3cccc(Cl)c3)CC2)cn1	none
COc1cccc(C(C#N)N2N=C(C)CC2(C)C)c1O (configuration not stated)	PLC-gamma1 inh 12
Cc1ccccc1-n1nc(C)c2cc(C(=O)N3CCOCC3)sc21	none
Cc1ccc(S(=O)(=O)N2CCN(C(=O)c3cc4c(C)nn(-c5ccccc5C)c4s3)CC2)cc1	ADAM10 inh 22, ADAM17 inh 9.0
COc1cccc(CN(CC(=O)NCc2ccccc2)C(=O)c2csnn2)c1	none
COc1ccc(-c2noc(CCC(=O)N3CCN(c4ccccc4Cl)CC3)n2)cc1	none (no result: Rce1 inh)
COc1cccc(CN2CCN(S(=O)(=O)c3ccc(Br)cc3)CC2)c1	none
O=C(c1cn(-c2ccccc2)nc1-c1cccs1)N1CCN(c2ccccc2)CC1	Rce1 inh active (no result: PLC-gamma1 inh, ADAM10 inh, ADAM17 inh, PLC-beta3 inh)
COc1ccc(S(=O)(=O)N(CC(=O)N2CCCC2)Cc2ccccc2)cc1	Rce1 inh active
CCOC(=O)CN1C(=O)c2ccccc2C1=O	none
O=C1NC[C@@H](CCCCN2CCN(CCc3ccc(O)cc3)C(=O)C2=O)N(CCc2ccc(O)cc2)C1=O	none (no result: Rce1 inh)
O=C(c1ccccc1)c1ccc(OCC(O)CN2CCN(S(=O)(=O)N3CCCCC3)CC2)cc1 (configuration not stated)	none
O=C(c1cc(-c2ccccc2)nc2ccccc12)N1CCN(c2ccccn2)CC1	Rce1 inh active
FC(F)Oc1ccc(NC(=S)NCc2ccccc2)cc1Cl	none
O=C(O)CC(c1ccccc1)n1cccc1 (configuration not stated)	none
COC1=C(Br)C(=O)c2nc(C)ccc2C1=O	PLC-gamma1 inh 15 (no result: Rce1 inh)
C=CC[C@@H](CC(=O)N[C@H](CO)Cc1ccccc1)C(=O)N[C@H](COC(=O)[C@@H](CC=C)CC(=O)OC(C)(C)C)Cc1c[nH]c2ccccc12	none (no result: Rce1 inh)
O=C1c2cccc(OCC(=O)N3N=C(c4cccs4)CC3c3ccc(F)cc3)c2CCN1Cc1cccnc1 (configuration not stated)	Rce1 inh active
Cc1c(Cc2ccccc2)c(=O)oc2c(C)c(OCC(=O)N3CCC(C(=O)O)CC3)ccc12	Rce1 inh active
Cc1c(Cl)c([N+](=O)[O-])nn1CC(=O)N1CCCC1	none
Cc1nc(N2CCCCC2C)c2c(C)c(C(=O)Nc3ccccc3C(F)(F)F)sc2n1 (configuration not stated)	Rce1 inh active
Cc1ccc2nc3c(c(N)c2c1)CCN3C	Rce1 inh active
CCS(=O)(=O)Nc1c(C(=O)O)[nH]c2ccccc12	Rce1 inh active
Nc1nc2c(ncn2[C@@H]2O[C@H](C(=O)N[C@@H](Cc3ccccc3)C(=O)NCC3CCCCC3)[C@@H](O)[C@H]2O)c(=O)[nH]1	none (no result: Rce1 inh)
Cc1cc(C)n(CC(=O)NC2CCCCC2C)c(=O)c1C#N (configuration not stated)	Rce1 inh active
CC(O)[C@H]1CN=C(N)N1CCc1cc(C(F)(F)F)cc(C(F)(F)F)c1 (some centres not stated)	none
CN(C(=O)c1ccc2c(c1)SC1=NS(=O)(=O)CCN12)C(c1ccccc1)c1ccccc1	Rce1 inh active
CCc1nnc(NC(=O)c2ccc(NS(=O)(=O)c3ccccc3)cc2)s1	Rce1 inh active
COc1ccc(N2CCN(C(=O)c3cc(-c4cccs4)nc4ccccc34)CC2)cc1	Rce1 inh active
N/C(=N\OC(=O)c1cccs1)C1(c2ccc(Cl)cc2Cl)CC1	none (no result: Rce1 inh)
COc1ccc(C2Nc3ccccc3C(=O)N2Cc2ccccc2)cc1COc1ccccn1 (configuration not stated)	Rce1 inh active
CCOC(=O)N1CCC(N2CCCC(C(=O)c3ccc4cc(OC)ccc4c3)C2)CC1 (configuration not stated)	none
O=C(CCCn1c(=O)[nH]c2ccc(Br)cc2c1=O)NCc1ccc(Cl)cc1	Rce1 inh active
CCN(CC)c1ccc(N=Nc2ncn[nH]2)cc1	PLC-beta3 inh 12
Cc1noc(C)c1NC(=O)Nc1ccc2c(c1)CC(=O)N([C@H](C)CO)C[C@@H](C)[C@H](CN(C)CC1CCCCC1)O2	none (no result: Rce1 inh)
CC(c1c[nH]c2ccccc12)c1cn(C)c2ccccc12 (configuration not stated)	none (no result: Rce1 inh)
COc1ccc(N2C(=O)CC(NCc3cccs3)C2=O)cc1 (configuration not stated)	PLC-gamma1 inh 11
O=C(NCc1ccncc1)C1COc2ccccc2O1 (configuration not stated)	none
Cc1cc(C)c(S(=O)(=O)N2CCCCC2CCNC(=O)C(=O)NC2CC2)c(C)c1 (configuration not stated)	none (no result: PLC-gamma1 inh, ADAM10 inh, ADAM17 inh, PLC-beta3 inh)
CO[C@@H]1CN(C)C(=O)c2ccc(NC(=O)c3ccccc3F)cc2OC[C@@H](C)N(CC2CCOCC2)C[C@@H]1C	PLC-beta3 inh 11 (no result: Rce1 inh)
COC(=O)CCCn1cc(CN2CC(N(C)C)CS2(=O)=O)nn1 (configuration not stated)	none (no result: Rce1 inh)
O=c1c(-c2nnc(SCc3ccc(Cl)c(Cl)c3)o2)cccn1Cc1ccccc1	Rce1 inh active
O=C(CCCN1C(=O)/C(=C\c2ccccc2)SC1=S)Nc1ccc(O)cc1	ADAM10 inh 24
Cc1cccc(/C=N/NC(=O)c2ccc(Br)cc2)c1	Rce1 inh active
c1ccc(-n2cnnc2SCc2cn3cccnc3n2)cc1	Rce1 inh active
CC1(c2nnc(Cc3ccccc3)o2)CC(c2ccc(Cl)cc2)=NO1 (configuration not stated)	none
O=C(c1cnc2n(c1=O)CCS2)N1CCN(C(c2ccccc2)c2ccc(Cl)cc2)CC1 (configuration not stated)	Rce1 inh active (no result: PLC-gamma1 inh, ADAM10 inh, ADAM17 inh, PLC-beta3 inh)
CC(=O)N1CCCC(C(=O)c2ccc(Oc3ccccc3)cc2)C1 (configuration not stated)	none
COC(=O)C1(C(=O)OC)NOC2C(=O)N(N(C)c3ncc(C(F)(F)F)cc3Cl)C(=O)C21 (configuration not stated)	none
COc1ccc(NCc2cccnc2)cc1	none
